# HIV Env fusion – inhibitors of HIV Env-mediated cell fusion; inhibition, % at 12.3 µM; hit rate 1.1% among 360,000; HeLa-JRFL Env/CEM21 cell fusion, luciferase;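 active = mean replicate inhibition score of at least 50 and every replicate individually at or above 50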
# PglD DTNB – PglD (C. jejuni) enzyme inhibition; hit rate 0.098% among 360,000; purified PglD enzyme, DTNB colorimetric CoA detection; inhibition, % at 12.5 µM; in the data active = inhibition above about 16%, passing the limit was not always enough
# NSD2 HMT inh – blocks human histone methyltransferase NSD2; NSD2 peptide methylation, AlphaScreen, 120 min; O96028; inhibition, % at 12.5 µM; hit rate 0.54% among 310,000; in the data active = inhibition above about 50%
# ALR H2O2 inh – human ALR oxidase inhibition via reduced H2O2 | P55789 | purified ALR, DTT oxidation, H2O2 HRP-luminol luminescence | inhibition, % (no concentration beside the values) | hit rate 3.8% among 290,000 | AID 485317;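 active = mean replicate inhibition above about 79%, with every replicate also reaching it, limit read from the data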
# Target sequence (P55789 whole entry, looked up): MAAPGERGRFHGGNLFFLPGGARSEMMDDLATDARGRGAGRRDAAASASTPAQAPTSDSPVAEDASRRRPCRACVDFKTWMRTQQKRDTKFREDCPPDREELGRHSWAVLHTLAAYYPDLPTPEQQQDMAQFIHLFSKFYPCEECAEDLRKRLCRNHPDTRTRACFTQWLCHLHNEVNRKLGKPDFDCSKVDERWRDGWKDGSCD
# F508del corr – correctors of CFTR F508del function in bronchial epithelial cells; CFBE cells, YFP halide quenching; stimulated with forskolin plus potentiator P3; % fluorescence drop versus neutral controls; AID 720511; activity (quench increase), % at 7.58 µM; hit rate 0.36% among 350,000;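 active = mean added fluorescence quench of at least 8% versus neutral control, with both replicates also reaching 8%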;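 note: cells transiently co-express mutant CFTR-F508del with the halide-sensitive YFP; corrector assay measuring rescue of mutant channel to the surface after 24 h compound exposure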
# Casp6 inh – caspase-6 (human) enzyme inhibition. P55212. purified caspase-6, Z-VEID-R110 cleavage fluorescence. inhibition, % at 12.5 µM. hit rate 0.53% among 350,000. AID 686996;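 active = mean inhibition across replicates at least about 35%, with every replicate also reaching that limit, limit read from the data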
# Target sequence (P55212 24-179 limits assumed): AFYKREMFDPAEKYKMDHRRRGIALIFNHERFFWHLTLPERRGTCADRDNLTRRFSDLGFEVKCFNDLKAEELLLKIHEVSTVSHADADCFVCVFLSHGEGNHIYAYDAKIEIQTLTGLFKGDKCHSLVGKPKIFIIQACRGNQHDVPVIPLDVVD
# Target sequence (P55212 194-293 limits assumed): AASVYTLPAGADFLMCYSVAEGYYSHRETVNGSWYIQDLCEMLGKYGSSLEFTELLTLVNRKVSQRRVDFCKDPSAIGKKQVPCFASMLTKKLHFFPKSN
# Numbers stand for hits; i = inactive; nt = not tested or not shown; [ ] = remark or other dose. Most compounds without a hit are left out; they make up all but 4.1% or so of the library.
SMILES,HIV Env fusion,PglD DTNB,NSD2 HMT inh,ALR H2O2 inh,F508del corr,Casp6 inh
Cc1ccc(C(=O)O)cc1NC(=S)NC(=O)c1ccc(-c2ccccc2)cc1,i,i,i,98.2,i,i
CCNC(=O)C[C@@H]1CC[C@@H]2[C@@H](COc3ccc(NC(=O)c4cccs4)cc3C(=O)N2C)O1,i,i,nt,nt,i,i
O=C(CSc1nc2[nH]c(=O)cc(O)c2s1)Nc1nccs1,nt,i,i,95,i,i
O=C(O)/C=C/C(=O)Nc1cccnc1,nt,nt,i,i,nt,nt
CN(C)C(=O)c1cccc(-c2ccc3c(c2)[C@@H]2[C@@H](CCN2C(=O)C2CCCCC2)[C@H](CO)N3)c1,nt,i,nt,nt,i,nt
CC(C)NC(=O)Nc1ccc2c(c1)C(=O)N([C@@H](C)CO)C[C@H](C)[C@H](CN(C)S(C)(=O)=O)O2,i,i,nt,nt,i,i
O=C(NCc1ccccc1F)c1ccc2c(c1)OCO2,i,i,i,i,nt,nt
CN1/C(=C\C=Nc2ccc3ccccc3c2)C(C)(C)c2ccccc21,nt,i,nt,nt,nt,nt
O=C(O)c1cccc(S(=O)(=O)Nc2ccc(O)c(Sc3nc4ccccc4s3)c2)c1,i,nt,i,99,i,i
COc1ccc2c3c(n(C)c2c1)[C@H](CO)N(Cc1ccccc1F)CC31CCN(CC2CC2)CC1,nt,nt,nt,nt,i,i
CC1=NN(c2ccc(Cl)c(C(=O)O)c2)C(=O)/C1=C\c1ccc(-c2ccc(C(=O)O)cc2)o1,i,nt,i,nt,i,54.1
COc1ccc(/C=N/NC(=O)c2nnn(-c3nonc3N)c2-c2cccs2)cc1OC,i,i,i,i,i,i
O=C(Nc1ccc(F)cc1)N1CC(=O)N2[C@H](CO)[C@@H](c3ccc(Br)cc3)[C@@H]2C1,nt,nt,nt,nt,i,i
COc1ccc(NC(=O)Nc2ccc3c(c2)C(=O)N([C@@H](C)CO)C[C@@H](C)[C@H](CN(C)S(=O)(=O)c2ccccc2)OCCCC[C@@H](C)O3)cc1,i,i,nt,nt,i,i
CCOc1ccc(S(=O)(=O)Nc2nc3ccccc3nc2Nc2ccc(N3CCOCC3)cc2)cc1,i,i,i,93.2,nt,i
CN1/C(=C/C=C(C#N)C#N)C(C)(C)c2ccccc21,i,i,i,i,i,i
C[C@@](Cc1ccc(O)c(O)c1)(NN)C(=O)O,i,i,nt,nt,8.4,i
COc1ccc(OC)c(NC(=O)Nc2ccc(O)c3ccccc23)c1,i,i,i,i,i,54
Cc1ccc(Nc2c(F)c(F)c(F)c(F)c2C(=O)O)cc1,i,nt,i,87.3,i,i
CCC(=O)N[C@H]1C=C[C@H](CC(=O)NCC2CC2)O[C@H]1CO,nt,nt,nt,nt,i,i
Oc1ccc(C[C@H]2CNC(=S)N2CC2CCCN2C[C@H](Cc2ccc(O)cc2)N2C[C@H](Cc3ccccc3)N(CC3CCCCCC3)C2=S)cc1 (stereo partly specified),61,i,nt,nt,i,i
C[C@@]12C(=O)Nc3ccc(F)cc3C(=O)N1[C@H]1c3cc(Br)ccc3OC[C@@H]1[C@@H]2c1ccccc1,57,i,nt,i,i,i
CC=Cc1ccc2n(c1=O)C[C@H]1[C@H](CO)[C@@H](C(=O)NCCC)N(C(=O)CC3CC3)[C@@H]21 (mixture of isomers),nt,i,nt,nt,i,i
O=C(/C=C/c1cccs1)N1CCCCC1,i,i,i,i,i,i
CCn1c(SCC(=O)Nc2cc(C)on2)nnc1-c1cccc(C)c1,i,i,nt,i,i,i
SMILES,HIV Env fusion,PglD DTNB,NSD2 HMT inh,ALR H2O2 inh,F508del corr,Casp6 inh
COc1ccccc1C(=O)NC(=O)CSc1ccc(C)c(C)c1,i,nt,i,97.5,i,i
COC(=O)c1ccc(COc2ccc(C)cc2[N+](=O)[O-])o1,i,i,i,i,i,i
Cc1ccc2cc(C#N)c(NCCNC(=O)C3CC3)nc2c1C,113,i,i,i,nt,nt
Cc1ccn2c(Nc3ccc4c(c3)OCO4)c(-c3ccc(O)cc3)nc2c1,i,nt,i,85,i,i
O=C(O)/C=C\C(=O)Nc1ccc(N2CCN(c3ccc(Cl)cc3)CC2)cc1,i,i,i,98,i,i
COc1ccc(CNc2cc(C)ccc2C)c(OC)c1OC,i,i,i,98,nt,nt
CCOc1cc(/C=N/O)cc(Br)c1OCC,i,i,i,i,nt,nt
COc1ccc2c3c(n(C)c2c1)[C@@H](CO)N(C(C)=O)CC31CCN(C(=O)Nc2ccc(F)cc2)CC1,nt,nt,nt,nt,i,nt
Cc1cccnc1Nc1nc(-c2ccc(O)cc2O)cs1,nt,i,i,77,nt,nt
COc1cc(CNc2ccc3c(c2)CCC3)cc(OC)c1O,i,i,i,99,nt,nt
COC(=O)c1ccc(Oc2nc(Nc3ccc(C)c(C)c3)nc(N(C)C)n2)cc1,65,i,i,nt,nt,nt
N#Cc1c(-c2ccccc2)nc(SCC(=O)Nc2ccccc2F)[nH]c1=O,i,i,i,99,nt,i
COc1ccc(NC2CCCN(C(=O)CSc3ccccc3)C2)cc1 (stereo unspecified),i,i,i,98.7,i,i
CNC(=O)C[C@@H]1CC[C@@H]2[C@H](COc3ccc(NC(=O)C4CC4)cc3C(=O)N2C)O1,i,i,nt,nt,i,nt
Cc1ccc(OCC(=O)Sc2ccc(C)cc2)cc1,nt,i,i,99.7,nt,nt
Cc1cc2nc(-c3ccccc3)c(Cc3cccc(F)c3)n2c(C)c1Br,74,i,nt,nt,i,i
COc1ccccc1NCCC(=O)OCC(=O)NC1CCCCCC1,i,i,nt,98.8,nt,i
COC(=O)/C=C/C(=O)Nc1ccc(O)c(Cl)c1,i,nt,i,100,nt,i
COc1cc(OC)cc(C(=O)NCC2CCCN(C(=O)c3csc(C(C)C)n3)C2)c1 (stereo unspecified),i,i,i,i,i,i
O=C(O)/C(=C\c1ccc(Br)cc1)c1ccc(S(=O)(=O)N2CCCCC2)s1,i,nt,i,i,i,i
COc1ccccc1S(=O)(=O)Nc1ccc2c(c1)C(=O)N(C)C[C@@H](OC)[C@H](C)CN[C@@H](C)CO2,i,i,nt,nt,i,nt
COC(=O)C[C@H]1C[C@@H]2c3cc(NC(=O)Nc4ccc(C(F)(F)F)cc4)ccc3O[C@@H]2[C@@H](CO)O1,i,i,nt,nt,i,i
COc1ccc(CNC(=O)CSCc2ccccc2Cl)cc1,i,nt,i,98.1,nt,nt
Cc1ccc(CNS(=O)(=O)c2cc3c(cc2C)N(C)CCO3)cc1,i,i,nt,89,i,i
COc1cc(/C=N/NC(=O)c2cccc(C(=O)N/N=C/c3ccc(O)c(OC)c3)n2)ccc1O,i,i,i,i,i,i
